Source: PubChem (several laboratories)
Platelet DG rel = platelet dense granule release activity; human platelet-rich plasma, SFLLRN dense granule ATP release, luminescence; inhibition, %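 (compounds screened at 7.5 µM in platelet-rich plasma)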; 0.22% of 300,000 active;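 active = mean replicate score, as percent of positive control, at or above 50; inconclusive = mean below 50 but at least one replicate at or above 50; inactive = mean and every replicate below 50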
SENP7 inh = blocks the human protease SENP7. Q9BQF6. recombinant SENP7, Z-RLRGG-aminoluciferin luminescence, 40 min. inhibition, % at 5 µM. 1.5% of 330,000 active. AID 434973;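 active = inhibition above about 50% at the single test dose, limit read from the data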;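 note: plate controls were DMSO with enzyme for no effect and no enzyme buffer wells for full effect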
Target sequence (Q9BQF6 706-1050 limits assumed): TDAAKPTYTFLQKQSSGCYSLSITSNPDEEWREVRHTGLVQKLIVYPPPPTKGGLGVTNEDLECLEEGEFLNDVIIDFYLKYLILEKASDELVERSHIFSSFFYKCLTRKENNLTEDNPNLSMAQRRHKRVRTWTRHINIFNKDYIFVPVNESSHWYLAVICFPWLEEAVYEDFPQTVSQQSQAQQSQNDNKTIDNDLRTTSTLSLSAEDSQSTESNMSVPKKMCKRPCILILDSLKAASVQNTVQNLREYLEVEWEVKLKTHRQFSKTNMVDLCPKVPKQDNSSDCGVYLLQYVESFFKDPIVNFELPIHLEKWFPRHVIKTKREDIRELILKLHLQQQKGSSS
SENP6 block = blocks the human protease SENP6; Recombinant SENP6 catalytic domain, aminoluciferin luminescence; AID 2599; Q9GZR1; 1.8% of 330,000 active; inhibition, % at 10 µM;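 active = inhibition above about 50% at the single tested dose, limit read from the data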;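 note: plate controls were DMSO wells with enzyme for no effect and DMSO wells lacking enzyme for full effect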
SENP8 block-1 = SENP8 protease inhibition; Q96LD8; purified SENP8, Z-RLRGG-aminoluciferin cleavage, luminescence; inhibition, % at 10 µM; 1.2% of 330,000 active; in the data active = inhibition above about 50%
Target sequence (Q96LD8 whole entry, looked up): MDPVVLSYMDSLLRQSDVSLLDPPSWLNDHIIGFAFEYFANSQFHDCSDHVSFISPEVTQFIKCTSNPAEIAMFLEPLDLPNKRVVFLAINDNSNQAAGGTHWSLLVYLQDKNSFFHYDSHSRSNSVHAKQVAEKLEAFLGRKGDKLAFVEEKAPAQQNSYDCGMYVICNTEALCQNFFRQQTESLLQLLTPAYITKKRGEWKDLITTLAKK
SENP8 block-2 = blocks human SENP8 cleavage of Nedd8 substrate; inhibition, % at 20 µM; Q96LD8; 0.64% of 360,000 active; recombinant SENP8, Nedd8 substrate fluorescence; in the data active = inhibition mostly above about 40%, no sharp cut-off; inactive = mostly below about 27%
SENP8 confirm = human SENP8 inhibition, confirmed. shares compounds with SENP7 inh. Recombinant SENP8, Z-RLRGG-aminoluciferin luminescence, 60 min. inhibition, % at 12.5 µM. 40% of 6,200 active. AID 488912;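 active = mean inhibition across replicates above about 50%, limit read from the data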
SENP6 confirm = confirmation of human SENP6 protease inhibitors; shares compounds with SENP7 inh; recombinant SENP6, Z-RLRGG-aminoluciferin luminescence; inhibition, % at 12.5 µM; 58% of 6,200 active; AID 488915
SENP7 confirm = confirmation of human SENP7 protease inhibitors. AID 488917. recombinant SENP7, Z-RLRGG-aminoluciferin luminescence, 40 min. inhibition, % at 12.5 µM. shares compounds with SENP7 inh. 69% of 6,200 active
Casp3 select = caspase-3 inhibition (SENP selectivity assay) | shares compounds with SENP7 inh | purified caspase-3, Z-DEVD-aminoluciferin luminescence, 60 min | inhibition, % at 12.5 µM | 60% of 6,200 active;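 active = mean inhibition above about 50%, limit read from the data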;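 note: plate controls were enzyme with DMSO for no effect and wells without caspase-3 for full effect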
Target sequence (P42574 28-227 limits assumed): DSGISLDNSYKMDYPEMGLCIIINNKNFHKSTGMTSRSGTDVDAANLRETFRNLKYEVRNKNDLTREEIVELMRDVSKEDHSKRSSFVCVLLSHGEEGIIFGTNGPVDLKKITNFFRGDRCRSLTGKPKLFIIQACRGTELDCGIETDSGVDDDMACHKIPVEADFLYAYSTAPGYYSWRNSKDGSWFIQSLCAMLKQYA
Luc interf = interferes with luciferase luminescence in SENP counter-screen. shares compounds with SENP7 inh. Pre-incubated SENP8/Z-RLRGG-aminoluciferin, luciferase luminescence interference. inhibition, % at 12.5 µM. 39% of 6,200 active. AID 488919;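 active = mean inhibition above about 50% when retested at one dose, limit read from the data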;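 note: plate controls were DMSO wells with completed reaction for no effect and substrate without enzyme for full effect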
The depositor's hits bear a star; i = inactive; ? = inconclusive; nt = no result shown. Hits are enriched below; roughly 2.4% of the tested compounds scored in any of these assays.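 Rule for the calls, unless noted: active = mean inhibition above about 50% in the one-dose retest (limit read from the data); inactive = the rest.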

SMILES | Platelet DG rel | SENP7 inh | SENP6 block | SENP8 block-1 | SENP8 block-2 | SENP8 confirm | SENP6 confirm | SENP7 confirm | Casp3 select | Luc interf
CCC(=O)c1coc2ccc(O)cc12 | 8.0 | -11.8 | 9.3 | -8.1 | -19.3 | nt | nt | nt | nt | nt
COc1ccc(C(=O)N=c2sc3c(C)ccc(OC)c3n2C)cc1 | 19.8 | 99.0* | 97.5* | 89.8* | -404.6 | -17.7 | 0.8 | 14.9 | 8.1 | 24.9
c1ccc(Cn2nc(-c3ccccc3)nc2-c2ccccc2)cc1 | 4.1 | 40.6 | 61.9* | 47.3 | 11.1 | 45.3 | 38.5 | 73.5* | 29.3 | 16.6
Clc1ccc2nc(C3CCN(Cc4ccccc4)CC3)[nH]c2c1 | -3.8 | 5.3 | -10.2 | 4.0 | -32.0 | nt | nt | nt | nt | nt
C/C(=C\c1ccccc1)C(=O)Nc1ccc(Cl)cn1 | nt | 26.7 | 40.3 | 33.5 | 2.0 | nt | nt | nt | nt | nt
COc1cc(/C=N/Nc2ccccc2[N+](=O)[O-])cc(OC)c1O | 8.2 | 19.4 | -9.8 | -22.7 | 30.6 | nt | nt | nt | nt | nt
Cc1ccc(CNc2nc3ccccc3n2C)cc1 | 13.9 | 71.9* | 78.4* | 59.0* | -13.3 | 60.9* | 61.5* | 90.6* | 87.7* | 75.1*
COCCn1c(SCC(=O)Nc2ccc3[nH]c(=O)[nH]c3c2)nc2ccccc21 | nt | -1.0 | 4.7 | 8.1 | -8.0 | nt | nt | nt | nt | nt
Cn1ccc(C(=O)NC(=S)Nc2ccc([N+](=O)[O-])cc2O)n1 | nt | 53.6* | 71.7* | 55.5* | 16.7 | 74.5* | 72.4* | 93.1* | 75.4* | 78.3*
C/C(CC(=O)Nc1cccnc1)=N\NC(=O)c1ccc([N+](=O)[O-])c(Cl)c1 | 7.8 | 2.6 | -5.7 | -4.8 | -4.1 | nt | nt | nt | nt | nt
CCn1c(SCC(=O)Nc2ccc(OC)cc2)nc2c(c1=O)SCC2 | -6.5 | -5.5 | 1.7 | -7.7 | -7.7 | nt | nt | nt | nt | nt
CCOc1ccc(N=Nc2c(N)[nH][nH]c2=O)cc1 | 12.8 | 71.5* | 76.0* | 64.5* | 26.0 | 56.6* | 61.1* | 90.4* | 88.5* | 43.9
Cc1ccc(C)c(S(=O)(=O)c2c[nH]c(=S)[nH]c2=O)c1 | -14.4 | -16.0 | -12.7 | -7.0 | 19.0 | nt | nt | nt | nt | nt
CN(C)c1ccc(-c2cc3ccccc3c(=O)o2)cc1 | nt | 65.9* | 76.8* | 84.4* | -498.4 | 20.1 | 20.9 | 27.3 | 35.7 | 15.4
N#Cc1c(/N=C/c2ccco2)sc2c1CCCCC2 | 8.1 | 96.4* | 91.8* | 93.8* | 20.1 | 3.7 | 97.7* | 68.9* | 74.6* | 21.7
COc1ccc2oc(C(=O)N3CCc4ccccc43)c(C)c2c1 | 25.8 | 99.9* | 95.8* | 95.7* | 3.3 | 71.7* | 88.2* | 95.7* | 84.9* | 17.3
Cc1cc(N(C)C)ccc1N=Nc1ccc(N)cc1 | 4.1 | 26.5 | 45.9 | 33.7 | 35.0 | nt | nt | nt | nt | nt
CSc1ccc(/C=N/Nc2cccc(C(=O)O)c2)cc1 | nt | nt | nt | nt | -110.3 | nt | nt | nt | nt | nt
C(=N\Nc1ccc2ccccc2n1)/c1ccc2c(c1)OCCO2 | 44.8 | -3.6 | 78.4* | 84.3* | -392.9 | 97.9* | 100.5* | 103.9* | 97.5* | 84.6*
O=C(O)c1cccc(NC(=O)c2cccc(S(=O)(=O)Nc3cccc([N+](=O)[O-])c3)c2)c1 | -3.9 | 30.0 | 65.5* | 51.3* | 4.6 | 71.8* | 68.6* | 86.1* | 38.4 | 45.3
COc1ccc2sc3ccccc3c(=O)c2c1 | 6.1 | 81.3* | 88.0* | 73.9* | i | 46.3 | 46.7 | 77.9* | 53.3* | 27.5
CC/C(=N\NC(=O)c1cc(C2CC2)[nH]n1)c1ccccc1 | -19.9 | 3.1 | -3.2 | -9.2 | 13.0 | nt | nt | nt | nt | nt
Cc1ccc(NC(=O)c2sccc2C)nc1 | 52.3* | 98.6* | 99.1* | 92.4* | 7.1 | 94.0* | 95.3* | 101.7* | 97.9* | 91.7*
COc1ccc(C(=O)Nc2ccc(N3CCCC3)cc2)cc1OC | 79.0* | 19.3 | 94.4* | 94.6* | -10.6 | 87.6* | 97.8* | 101.7* | 97.8* | 89.3*
Cc1cc(=O)n2[nH]c(=O)c(N=Nc3ccccc3)c2[nH]1 | -0.4 | 8.3 | 36.4 | 17.7 | 39.9 | nt | nt | nt | nt | nt
SMILES | Platelet DG rel | SENP7 inh | SENP6 block | SENP8 block-1 | SENP8 block-2 | SENP8 confirm | SENP6 confirm | SENP7 confirm | Casp3 select | Luc interf
Cc1ccccc1OCC(=O)NNC(=O)CCN1C(=O)c2ccccc2C1=O | 4.3 | -6.9 | 15.5 | -13.4 | 5.2 | nt | nt | nt | nt | nt
Cc1cc(C)c2cccc(N)c2n1 | 2.6 | 7.3 | 71.4* | 2.2 | -6.5 | -22.4 | -18.1 | -7.0 | -6.1 | -4.8
Cc1ccc(NC(=O)Nc2cccc([N+](=O)[O-])c2)cc1F | -3.4 | -3.5 | -12.5 | -15.0 | 3.8 | nt | nt | nt | nt | nt
C#CCN1C=CC(=O)[C@@H](OC(=O)NCCC)[C@H]1c1ccccc1Br | nt | nt | nt | nt | -5.6 | nt | nt | nt | nt | nt
Cc1cc(C(=O)Nc2sc3c(c2C#N)CCCCC3)cs1 | -13.6 | 76.7* | 57.2* | 30.7 | -19.9 | 15.7 | 38.2 | 40.3 | 23.1 | 16.0
C/C(=N/NC(=O)c1cc(C2CC2)[nH]n1)c1cccs1 | 21.0 | 65.7* | 29.9 | 46.2 | 29.7 | 63.7* | 61.5* | 88.1* | 89.3* | 70.9*
COc1cc(O)sc1C=Nc1ccc(Cl)cc1 | 12.5 | 91.5* | 95.0* | 82.3* | -7.6 | 85.4* | 86.9* | 100.3* | 84.0* | 56.8*
Cc1ccc(NC(=O)Nc2ccc3c(c2)nc(C)n3C)cc1 | 3.6 | 12.5 | -7.8 | 15.7 | 11.3 | nt | nt | nt | nt | nt
CC(C)c1ccc(OCC(=O)NC2=NCCS2)cc1 | -0.4 | 2.4 | -5.2 | -6.1 | 25.6 | nt | nt | nt | nt | nt
Cc1cc(NC2=CC(=O)C(=O)c3ccccc32)no1 | nt | nt | nt | nt | -235.6 | nt | nt | nt | nt | nt
CC(C)(C)c1ccc(OCc2ccc(C(=O)NN)o2)cc1 | -2.8 | -1.6 | -4.3 | 2.1 | -1.5 | nt | nt | nt | nt | nt
Nc1ccc2oc(-c3cccc(Br)c3)nc2c1 | 3.3 | 89.5* | 89.9* | 81.9* | -428.2 | 57.5* | 81.5* | 97.6* | 73.7* | 44.9
CCOc1ccc(C(=O)Nc2cc(C)on2)cc1 | 10.1 | 53.9* | 47.4 | 12.7 | 9.5 | -24.0 | 16.9 | 56.6* | 73.9* | -5.9
CCOC(=O)c1nnsc1NC(=O)Nc1ccc(OC)cc1 | 1.7 | 51.2* | -16.8 | -7.7 | 4.8 | 12.8 | 9.7 | 10.1 | 12.5 | -3.6
COc1cc(/C=C2\SC(=O)N(CCNC(=O)c3c(C)noc3C)C2=O)cc(OC)c1OC | nt | 1.9 | -3.7 | 3.1 | -173.1 | nt | nt | nt | nt | nt
COc1ccc(/C=N/Nc2cc(N3CCCC3)nc(N3CCCC3)n2)cc1 | -0.3 | 38.2 | 51.6* | 13.5 | -15.3 | 16.2 | 51.1* | 33.9 | 4.5 | 3.2
